# Experimental data reported in PubChem BioAssay (NCATS).
# Results filed as inconclusive are left out. A call without a number means that no potency is given here. Values without a mark were called inactive. The source made the active and inactive calls. The call rests on the fitted dose curve; in most records, active means well fitted inhibition curve with a large enough effect; inconclusive means small, poorly fitted or top-dose-only effect; inactive means flat fitted curve, though single readings scatter.
# Key:
# [1] = target: Glutathione peroxidase 1 (Homo sapiens) (UniProt P07203); assay: Primary qHTS Assay for Inhibitors of Recombinant Selenoprotein Glutathione Peroxidase 1 (GPX1) (AID 1845191)
# How it was run: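 GR-coupled readout: NADPH consumption tracked by fluorescence, ex 340/em 450 nm, at t=0 and after 15 min at RT. Final mix 10 nM GPX1, 1 mM GSH, 0.5 mM CHP, 0.5 mM NADPH, 100 nM GR, 0.01% BSA, following 30 min enzyme–compound preincubation.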
# [2] = target: Phospholipid hydroperoxide glutathione peroxidase GPX4 (Homo sapiens) (UniProt P36969); assay: Primary qHTS Assay for Inhibitors of Recombinant Selenoprotein Glutathione Peroxidase 4 (GPX4) (AID 1845192); on activity change, negative = inhibition: series mostly up to about 50 µM
# How it was run: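 Steps: GPX4 plus compound, 30 min RT; add GR/GSH/NADPH master mix; start with cumene hydroperoxide; read 340/450 nm fluorescence at 0 and 15 min. Finals were 200 nM GPX4, 1 mM GSH, 0.5 mM CHP, 0.5 mM NADPH, 100 nM GR.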
# Further: nearly all actives have a fitted effect of over 65% in size.
# Potency means the concentration at half of the fitted maximal effect.
# Glutathione peroxidase 1 (Homo sapiens), sequence (P07203 whole entry, looked up): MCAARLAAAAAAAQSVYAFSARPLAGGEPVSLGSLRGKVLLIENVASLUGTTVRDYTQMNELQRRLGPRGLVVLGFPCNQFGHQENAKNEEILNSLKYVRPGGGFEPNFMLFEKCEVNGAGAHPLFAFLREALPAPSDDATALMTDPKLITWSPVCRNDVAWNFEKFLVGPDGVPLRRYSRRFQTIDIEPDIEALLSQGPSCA
# Phospholipid hydroperoxide glutathione peroxidase GPX4 (Homo sapiens), sequence (P36969 whole entry, looked up): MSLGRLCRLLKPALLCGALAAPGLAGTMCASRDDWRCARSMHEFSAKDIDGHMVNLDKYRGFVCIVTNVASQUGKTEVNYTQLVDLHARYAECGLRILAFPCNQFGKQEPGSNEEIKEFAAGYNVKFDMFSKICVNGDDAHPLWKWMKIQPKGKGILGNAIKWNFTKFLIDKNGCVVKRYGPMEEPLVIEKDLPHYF
smiles,measurement,setting,value
CSCC[C@H](N)C(=O)O,Potency,[1],inactive
same,Potency,[2],inactive
CN1C2CC[C@@H]1CC(OC(=O)[C@H](CO)c1ccccc1)C2 (stereo partly drawn),Potency,[1],inactive
same,Potency,[2],inactive
OC[C@H]1O[C@H](O[C@H]2[C@H](O)[C@@H](O)[C@H](O)O[C@@H]2CO)[C@H](O)[C@@H](O)[C@@H]1O,Potency,[1],inactive
same,Potency,[2],inactive
C[C@H](CCC(=O)O)[C@H]1CC[C@H]2[C@@H]3CC[C@@H]4C[C@H](O)CC[C@]4(C)[C@@H]3C[C@H](O)[C@]12C,Potency,[1],inactive
same,Potency,[2],inactive
CCOc1cc(C(CS(C)(=O)=O)N2C(=O)c3cccc(NC(C)=O)c3C2=O)ccc1OC (stereo not drawn),Potency,[1],inactive
same,Potency,[2],inactive
C[N+](C)(C)CCOP(=O)([O-])OP(=O)(O)OC[C@H]1OC(n2ccc(N)nc2=O)[C@H](O)[C@@H]1O (stereo partly drawn),outcome,[1],inactive [at 0.4 µM]
same,"activity change, negative = inhibition",[2],0.205% [at 0.409 µM]
COc1ccc(-c2c(Cl)ncn2-c2ccc(S(N)(=O)=O)cc2)cc1F,Potency,[1],inactive
same,Potency,[2],inactive
COc1cc(N)cn[n+]1-c1ccccc1,Potency,[1],inactive
same,Potency,[2],inactive
Cc1ncc([N+](=O)[O-])n1CCOC(=O)c1ccccc1,Potency,[1],inactive
same,Potency,[2],inactive
OC(CCN1CCCCC1)(c1ccccc1)C1CCCC1 (stereo not drawn),Potency,[1],inactive
same,Potency,[2],inactive
C[C@H]1C[C@H]2[C@H]3CCC4=CC(=O)C=C[C@]4(C)[C@@]3(F)[C@@H](O)C[C@]2(C)[C@@]1(OC(=O)c1ccccc1)C(=O)CO,Potency,[1],inactive
same,Potency,[2],inactive
CC(C=CC1=C(C)CCCC1(C)C)=CC=CC(C)=CC(=O)Oc1c(C)c(C)c2c(c1C)CC[C@@](C)(CCC[C@H](C)CCC[C@H](C)CCCC(C)C)O2,outcome,[1],inactive [at 4.49 µM]
same,outcome,[2],inactive [at 4.52 µM]
CNCC(=O)OCc1cccnc1N(C)C(=O)OC(C)[n+]1cnn(C[C@](O)(c2cc(F)ccc2F)[C@@H](C)c2nc(-c3ccc(C#N)cc3)cs2)c1 (stereo partly drawn),Potency,[1],inactive
same,Potency,[2],inactive
CC(=O)OC1CCC2(C)C(=CCC3C2CCC2(C)C(c4cccnc4)=CCC32)C1 (stereo not drawn),Potency,[1],inactive
same,Potency,[2],inactive
CO[C@H]1C[C@@H]2CC[C@@H](C)[C@@](O)(O2)C(=O)C(=O)N2CCCC[C@H]2C(=O)O[C@H]([C@H](C)C[C@@H]2CC[C@@H](OCCO)[C@H](OC)C2)CC(=O)[C@H](C)/C=C(/C)[C@@H](O)[C@@H](OC)C(=O)[C@H](C)C[C@H](C)\C=C/C=C\C=C/1C,Potency,[1],inactive
same,Potency,[2],3.98 µM (active)
Cc1oc(=O)oc1COC(=O)N1CC[C@@H](N2CC/C(=C\C3=C(C(=O)O)N4C(=O)[C@@H](NC(=O)/C(=N/O)c5nsc(N)n5)[C@H]4SC3)C2=O)C1,Potency,[1],7.18 µM (active)
same,Potency,[2],10 µM (active)
CC(C)C[C@H](NC(=O)[C@@H](Cc1c[nH]c2ccccc12)NC(=O)[C@H](Cc1ccc(O)cc1)NC(=O)[C@H](CO)NC(=O)[C@H](Cc1c[nH]c2ccccc12)NC(=O)[C@H](Cc1cnc[nH]1)NC(=O)[C@@H]1CCC(=O)N1)C(=O)N[C@@H](CCCN=C(N)N)C(=O)N1CCC[C@H]1C(=O)NCC(N)=O,Potency,[1],inactive
same,Potency,[2],inactive
NC(=O)C1CCCN1C(=O)C(Cc1cnc[nH]1)NC(=O)C1CCC(=O)N1 (stereo not drawn),Potency,[1],inactive
same,Potency,[2],inactive
CCCCC(C)(O)CC=C[C@H]1[C@H](O)CC(=O)[C@H]1CCCCCCC(=O)OC (stereo partly drawn),Potency,[1],inactive
same,Potency,[2],inactive
CCC1(C)OC(=O)N(C)C1=O (stereo not drawn),Potency,[1],inactive
same,Potency,[2],inactive
C=CCN1CC[C@]23c4c5ccc(O)c4O[C@H]2[C@@H](OCCOCCOCCOCCOCCOCCOCCOC)CC[C@@]3(O)[C@H]1C5,Potency,[1],inactive
same,Potency,[2],inactive
[Mn].[O]=[Mn][OH].[O]=[Mn][OH],Potency,[1],inactive
same,Potency,[2],inactive
CO[C@@H]1[C@@H](O[C@@H]2O[C@H](C)[C@@H](O[C@H]3C[C@@](C)(O)[C@H](O)[C@H](C)O3)[C@H](N(C)C)[C@H]2O)[C@@H](CC=O)C[C@@H](C)[C@@H](O[C@H]2CC[C@H](N(C)C)[C@@H](C)O2)/C=C/C=C/C[C@H](C)OC(=O)C[C@H]1O,Potency,[1],inactive
same,Potency,[2],inactive
CCCCCCC(COC(=O)c1cccnc1)(COC(=O)c1cccnc1)COC(=O)c1cccnc1,Potency,[1],inactive
same,Potency,[2],inactive
O=C(O)C(O)[C@H](O)[C@H](O)[C@H](O)[C@H](O)CO (stereo partly drawn),Potency,[1],inactive
same,Potency,[2],inactive
CC(=O)NC(C=O)C(O)C(O)[C@H](O)CO (stereo partly drawn),Potency,[1],inactive
same,Potency,[2],inactive
CC[C@H](C)[C@@H]([C@@H](CC(=O)N1CCC[C@H]1[C@H](OC)[C@@H](C)C(=O)NCCc1ccccc1)OC)N(C)C(=O)[C@@H](NC(=O)[C@H](C(C)C)N(C)C)C(C)C,Potency,[1],inactive
same,Potency,[2],inactive
N#Cc1c(N2C[C@@H]3NCCO[C@H]3C2)c(F)cc2c(=O)c(C(=O)O)cn(C3CC3)c12,Potency,[1],inactive
same,Potency,[2],inactive
C=C1CC[C@H](O)C/C1=C\C=C1/CCC[C@]2(C)[C@@H]([C@H](C)CC[C@H](O)C(C)(C)O)CC[C@@H]12,Potency,[1],inactive
same,Potency,[2],14.1 µM (active)
C[C@H]1O[C@]2(CS1)CN1CCC2CC1,Potency,[1],inactive
same,Potency,[2],inactive
CC[C@H]1[C@@H](O)[C@@H]2[C@H](CC[C@]3(C)[C@@H]([C@H](C)CCC(=O)O)CC[C@@H]23)[C@@]2(C)CC[C@@H](O)C[C@@H]12,Potency,[1],inactive
same,Potency,[2],11.2 µM (active)
CC[C@@H]1CCN[C@H](C(=O)N[C@@H]([C@H]2O[C@H](SC)[C@H](O)[C@@H](O)[C@H]2O)[C@H](C)Cl)C1,Potency,[1],inactive
same,Potency,[2],inactive
CCCCCCCCN=C(N)NC(N)=NCc1ccc(Cl)c(Cl)c1,Potency,[1],inactive
same,Potency,[2],inactive
O=C(O)CSc1nnc(Br)n1-c1ccc(C2CC2)c2ccccc12,Potency,[1],inactive
same,Potency,[2],inactive
C=CC1(C)CC(=O)C2(O)C(C)(O1)C(OC(C)=O)C(OC(=O)CCN(C)C)C1C(C)(C)CCC(O)C12C (stereo not drawn),Potency,[1],inactive
same,Potency,[2],inactive
CO/N=C(\C(=O)N[C@@H]1C(=O)N2C(C(=O)O)=C(Cn3ccc(=N)n3CCO)CS[C@H]12)c1csc(N)n1,Potency,[1],18 µM (active)
same,Potency,[2],inactive
CCC(=O)OCC(=O)[C@]1(OC(=O)CC)[C@H](C)C[C@H]2[C@H]3[C@H]([C@@H](O)C[C@@]21C)[C@@]1(C)C=CC(=O)C=C1C[C@H]3Cl,Potency,[1],inactive
same,Potency,[2],inactive
CCCCCC(O)/C=C/[C@@H]1C(CCCCCCC(=O)O)C(=O)C[C@@H]1O (stereo partly drawn),Potency,[1],inactive
same,Potency,[2],inactive
C=C[C@]1(C)C[C@@H](OC(=O)CSC2C[C@H]3CC[C@@H](C2)N3C)C2(C)[C@H](C)CCC3(CCC(=O)[C@H]32)[C@@H](C)[C@@H]1O (stereo partly drawn),Potency,[1],inactive
same,Potency,[2],inactive
CC(C)OC(=O)[C@H](C)N[P@@](=O)(OC[C@H]1O[C@@H](n2ccc(=O)[nH]c2=O)[C@](C)(F)[C@@H]1O)Oc1ccccc1,Potency,[1],inactive
same,Potency,[2],inactive
C[C@H](Cc1cc2c(c(C(N)=O)c1)N(CCCO)CC2)NCCOc1ccccc1OCC(F)(F)F,Potency,[1],inactive
same,Potency,[2],inactive
CCCCC(CC)COc1ccc(-c2nc(-c3ccc(OC)cc3)nc(-c3ccc(OCC(CC)CCCC)cc3O)n2)c(O)c1 (stereo not drawn),"activity, negative = inhibition",[1],-11% [at 4.49 µM]
same,"activity change, negative = inhibition",[2],-23.8% [at 4.52 µM]
O=P(O)(O)OC1C(OP(=O)(O)O)C(OP(=O)(O)O)C(OP(=O)(O)O)C(OP(=O)(O)O)C1OP(=O)(O)O (stereo not drawn),Potency,[1],inactive
same,Potency,[2],inactive
CCCCCCCCCCCC(=O)OCN1C(=O)CCc2ccc(OCCCCN3CCN(c4cccc(Cl)c4Cl)CC3)cc21,Potency,[1],inactive
same,Potency,[2],inactive
